According to the supplement of paper PMC12494721:
Structures can show the parent of a compound that is named as a salt.

The compounds below were run on Klebsiella aerogenes DSM 30053 (assay: growth (OD595) fold change vs plate DMSO controls (fold change (ratio)); higher = more growth). Settings: incubation time: 27 h, anaerobic, 37 °C.
Method in brief: (§1)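 Shaken 96-well cultures in mGAM, grown anaerobically for 27 h at 37 °C, were read at 595 nm. OD came from blank-subtracted readings, corrected for background with 20 µM compound solutions in water and scaled by a calibration factor of 5. Growth is the fold change versus the plate's median DMSO control. Values average 2 biological replicates, and any fold change above 1.5 is NA.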

SMILES | growth
CN(C)CCc1c[nH]c2ccc(Cn3cncn3)cc12 [Rizatriptan benzoate] (20 µM) | 1.02
C[C@H]1C[C@@H]2[C@H]([C@@H](O)C[C@@]3(C)[C@H]2CC[C@]3(O)C(=O)CO)[C@@]2(C)C=CC(=O)C=C12 [Methylprednisolone, 6-alpha] (20 µM) | 1.01
CC1COc2ccccc2N1C(=O)C(Cl)Cl (configuration not stated) (20 µM) | 1.02
C=C1c2cccc(O)c2C(O)=C2C(=O)[C@]3(O)C(O)=C(C(N)=O)C(=O)[C@@H](N(C)C)[C@@H]3[C@@H](O)[C@H]12 [Methacycline hydrochloride] (20 µM) | 0.0637
CCN1CCCC(OC(=O)C(c2ccccc2)c2ccccc2)C1 (configuration not stated) [Piperidolate hydrochloride] (20 µM) | 0.987

These compounds were tested on Ruminococcus gnavus DSM 108212 in the same assay as above. Settings: incubation time: 27 h, anaerobic, 37 °C.
Method in brief: as §1

SMILES | growth
CN1CCC(=C2c3ccccc3CCc3cccnc32)CC1 [Azatadine maleate] (20 µM) | 0.99
CC(=O)OC[C@H]1O[C@@H]([S-])[C@H](OC(C)=O)[C@@H](OC(C)=O)[C@@H]1OC(C)=O.CCP(CC)CC.[Au+] [Auranofin] (20 µM) | 0.00158
C=CCOC(Cn1ccnc1)c1ccc(Cl)cc1Cl (configuration not stated) (20 µM) | 0.883
CC[C@H](C)C(=O)O[C@H]1CCC=C2C=C[C@H](C)[C@H](CC[C@@H]3C[C@@H](O)CC(=O)O3)[C@H]21 [Mevastatin] (20 µM) | 1.02
NS(=O)(=O)c1cc2c(cc1Cl)NC(Cc1ccccc1)NS2(=O)=O (configuration not stated) [Benzylhydrochlorothiazide] (20 µM) | 0.982
O=c1[nH]c(=O)n(C2CCCO2)cc1F (configuration not stated) [Tegafur] (20 µM) | 0.933
Cc1nn(C)c(Oc2ccccc2)c1/C=N/OCc1ccc(C(=O)OC(C)(C)C)cc1 (20 µM) | 0.998
CS(=O)(=O)OCCCCOS(C)(=O)=O [Busulfan] (20 µM) | 1.09
CCSc1ccc2c(c1)N(CCCN1CCN(C)CC1)c1ccccc1S2 [Thiethylperazine maleate] (20 µM) | 0.847
Cc1ncc([N+](=O)[O-])n1C [Dimetridazole] (20 µM) | 0.811
CC[C@@H]1C(=O)OC[C@@H]1Cc1cncn1C [Pilocarpine nitrate] (20 µM) | 0.556
Clc1ccc(C(Cn2ccnc2)OCc2ccsc2Cl)c(Cl)c1 (configuration not stated) [Tioconazole] (20 µM) | 0.0103
c1coc(CNc2ncnc3[nH]cnc23)c1 [Kinetin] (20 µM) | 0.855
CC1(C)O[C@@H]2C[C@H]3[C@@H]4CCC5=CC(=O)CC[C@]5(C)[C@@]4(F)[C@@H](O)C[C@]3(C)[C@]2(C(=O)CCl)O1 [Halcinonide] (20 µM) | 1.07
CC(=O)N[C@@H](CC(C)C)C(=O)O [N-Acetyl-L-leucine] (20 µM) | 1
COc1cccc(CCc2ccccc2OCC(CN(C)C)OC(=O)CCC(=O)O)c1 (configuration not stated) [Sarpogrelate hydrochloride] (20 µM) | 0.991
CN1CCC(=C2c3ccccc3CCc3sccc32)CC1 [Pizotifen malate] (20 µM) | 0.963
Oc1ccc2ccccc2c1N=Nc1ccccc1 [Sudan I (1-phenylazo-2-hydroxynaphthalene)] (20 µM) | 1.12
CC(C)(C)c1ccc(C(=O)CCCN2CCC(OC(c3ccccc3)c3ccccc3)CC2)cc1 [Ebastine] (20 µM) | 0.852
O=c1oc2cc(O)ccc2s1 [Tioxolone] (20 µM) | 1.07
CCCOc1ccc(C(=O)OCCN(CC)CC)cc1N [Proparacaine hydrochloride] (20 µM) | 1.03
CC(C)NC[C@H](O)COc1cccc2ccccc12 [(S)-(-)-Propranolol hydrochloride] (20 µM) | 1.14
COc1cc(C(=O)NCc2ccc(OCCN(C)C)cc2)cc(OC)c1OC [Trimethobenzamide hydrochloride] (20 µM) | 1.04
N[C@@H](Cc1cc(I)c(Oc2cc(I)c(O)c(I)c2)c(I)c1)C(=O)O [(L) Thyroxine] (20 µM) | 0.958
O=C(NCC(O)CO)c1c(I)c(C(=O)NCC(O)CO)c(I)c(N(CCO)C(=O)CO)c1I (configuration not stated) [Ioversol] (20 µM) | 1.11
CCCCC[C@H](O)/C=C/[C@H]1[C@H](O)CC(=O)[C@@H]1CCCCCCC(=O)O [Alprostadil] (20 µM) | 1.01
CC(C)(CO)[C@@H](O)C(=O)NCCCC(=O)O [Hopantenate calcium] (20 µM) | 1.05
